MEKK2wt PB1 HTS: raises or lowers MEK5 binding to wildtype human MEKK2 PB1 domain. bead flow cytometry, Alexa488-MEK5 binding to MEKK2 WT; actives lie on both sides. binding response (% of control), % at 10 µM. hit rate 1.1% among 290,000. AID 1531; in the data active means binding response below about 67% or above about 130%
TMEM16A act: mouse TMEM16A channel activation, primary screen. AID 623877. hit rate 0.3% among 340,000. HEK293 TMEM16A/YFP-H148Q/I152L, iodide quench fluorescence; active compounds read low. B-score at 10 µM. Q8BHY3;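 active means fluorescence-ratio B-score plate-corrected deviation score at least 3 library SD below zero, with starting fluorescence score within 5 deviations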;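 further: channel opened by trigger with iodide after compound preincubation; score built on the fluorescence ratio of max minus min over baseline; more negative score means more quench and so TMEM16A activation or potentiation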
MEKK2mut PB1 HTS: signal of MEK5 binding to mutant human MEKK2 PB1 domain. bead flow cytometry, Alexa488-MEK5 binding to MEKK2 mutant. percent response, % at 10 µM. hit rate 0.35% among 290,000; in the data active means percent response above about 24%, passing the limit was not always enough
TMEM16A inh: mouse TMEM16A channel inhibition, primary screen; AID 588511; hit rate 1.2% among 310,000; HEK293 TMEM16A/YFP iodide influx fluorescence, ionomycin; normalized B-score (activity score, 25-100; higher = stronger inhibition) at 10 µM; Q8BHY3;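 active means ratio plate-corrected score three or more library SD toward inhibition, starting fluorescence score within five deviations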;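 further: score derived from kinetic fluorescence span divided by baseline fluorescence per well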
MEKK3 PB1 HTS: MEKK3-MEK5 PB1 interaction, increase or decrease | Q99759 | bead-based flow cytometry, Alexa488-MEK5 binding to MEKK3; actives lie on both sides; 0 = blocked by unlabeled MEK5, 100 = vehicle | binding response (% of control), % at 10 µM | hit rate 1.4% among 290,000;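 active means binding response more than 3 SD above or below the average of its plate-row segment, actives on both sides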;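 further: Alexa488 bead fluorescence after subtracting the streptavidin-only scavenger bead signal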
NTR1 ag: NTR1 (human) agonism. P30989. NTR1-U2OS beta-arrestin-GFP spot imaging, agonist mode. activation, % at 20 µM. hit rate 0.17% among 330,000. AID 493036;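 active means activation at or above 40% of the spot to cytoplasm intensity ratio, with at least 20 cells analyzed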;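 further: 0% = DMSO without peptide and 100% = 100 nM NTR1 peptide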
TMEM16A reconf: re-confirmation of mouse TMEM16A chloride channel inhibitors; HEK293 TMEM16A/YFP-H148Q, iodide quench fluorescence; ionomycin added to raise cell calcium; shares compounds with TMEM16A inh; hit rate 39% among 2,300; AID 652189; inhibition, % at 10 µM;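 active means mean duplicate percent inhibition, scaled so buffer wells are 0 and the reference blocker 100, over three buffer SD above buffer mean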
TMEM16A Ca cntr: alters calcium mobilization in TMEM16A HEK293 cells, counter-screen | shares compounds with TMEM16A inh | TMEM16A/YFP HEK293, Fluo4 calcium mobilization | calcium response (% of ionomycin), % at 10 µM | hit rate 2% among 2,300 | AID 652231;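 active means duplicate-averaged calcium signal over 20% of the ionomycin maximum, relative to buffer baseline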;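 further: each well's signal is peak minus trough fluorescence divided by its pre-addition baseline; 0% = buffer wells and 100% = ionomycin wells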
Parental YFP cnt: counter-screen for TMEM16A inhibitors: effect in parental YFP-HEK293 cells. iodide YFP quench, ionomycin. 2,300 tested, under 10 active. shares compounds with TMEM16A inh. AID 652233. YFP ratio F(max-min)/F0 at 10 µM;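 active means yellow fluorescent protein signal ratio exceeding the buffer control mean by over 5 SD of those controls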;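 further: ratio is mean of duplicate wells from kinetic YFP trace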
ClC-1 inh: blocks the rat ClC-1 voltage-dependent chloride channel; ratio percent, % at 10 µM; 2,300 tested, under 10 active; CHO ClC-1-YFP, iodide influx fluorescence quench; iodide control reads 0, buffer control 100; shares compounds with TMEM16A inh; AID 652236;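 active means duplicate-mean ratio percent above the mean of iodide-only control wells, which defines zero, plus 5 of their SD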;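 further: higher percent means stronger block of ClC-1 iodide influx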
* marks the source's active call; other numbers are inactive results; i = inactive; / = not tested or not shown. The list is not random: actives were taken first. Their share in the collection is about 3.4%.

SMILES	MEKK2wt PB1 HTS	TMEM16A act	MEKK2mut PB1 HTS	TMEM16A inh	MEKK3 PB1 HTS	NTR1 ag	TMEM16A reconf	TMEM16A Ca cntr	Parental YFP cnt	ClC-1 inh
CCOC(=O)c1[nH]c(C)c(C(=O)Nc2ccc3c(c2)OCCO3)c1C	102	i	2	25*	99	1	i	i	-0.98	-2
NC(=O)CSc1ccc(S(=O)(=O)N2CCCCC2)cn1	/	i	/	/	/	1	/	/	/	/
CC1=CC(C)(C)N(S(=O)(=O)c2ccc(F)cc2)c2ccccc21	90	i	-7	25*	84	2	i	i	-1	-18
Cc1ccc(CNC(=O)C2CCN(C(=O)Nc3ccccc3)CC2)cc1	98	i	5	i	97	0	/	/	/	/
CCc1c(C(=O)Nc2nnc(C3CC3)s2)csc1C	103	i	4	100*	103	2	i	i	-0.95	-5
CCN(C(=O)CN1CCN(c2ccccc2F)CC1)c1c(N)n(Cc2ccccc2)c(=O)[nH]c1=O	89	i	-9	100*	93	0	i	i	-0.96	-18
CC(C)Oc1cccc(C(=O)NC(=S)Nc2ccccc2)c1	97	i	-1	i	90	7	/	/	/	/
O=C(NCc1cccc(Cl)c1)c1cccc(OC2CCN(C(=O)C3CC3)CC2)c1	108	i	5	100*	101	0	i	i	-1.1	-17
C=CCNC(=O)C(=O)Nc1ccc2c(c1)N(S(=O)(=O)c1cccs1)CCC2	/	i	/	i	/	4	/	/	/	/
CN(Cc1ccc(OCC(O)CN(C)Cc2ccccc2)cc1)Cc1nccn1C (stereo unspecified)	108	i	1	i	98	0	/	/	/	/
COc1ccccc1NC(=S)NCCc1ccc(S(N)(=O)=O)cc1	99	i	-2	i	99	0	/	/	/	/
COc1ccc(C2=NS(=O)(=O)N(C)C(C(=O)N3CCc4ccccc4C3)=C2)cc1OC	104	i	0	25*	102	-2	26%*	i	-0.93	-9
COc1ccccc1CNC(=O)c1nn(-c2ccc(C)cc2)c(=O)c2c1c1ccccc1n2C	91	i	-3	i	93	6	i	i	-1.3	-4
C=CCOC(=O)C1=C(C)NC(SCC)=C(C#N)C1c1ccc(Cl)cc1 (stereo unspecified)	102	i	2	100*	106	21	22%*	i	-1.3	-20
CC(=O)c1ccc(OCC(=O)Nc2ccc3c(c2)CCC3)cc1	/	i	/	i	/	0	/	/	/	/
Cc1ccc(-c2[nH]c3ccccc3c2SCCNC(=O)c2cc3ccccc3oc2=O)cc1	96	i	1	i	94	1	/	/	/	/
CC(C)C(c1nnnn1C1CCCCC1)N1CCN(c2ncccn2)CC1 (stereo unspecified)	93	i	-4	100*	95	-2	i	i	-1.2	-14
OCC(O)/C=N/Nc1nc(Nc2ccccc2)nc(Nc2ccccc2)n1 (stereo unspecified)	107	i	7	i	108	2	/	/	/	/
O=C(N/C(=C\c1cccs1)C(=O)N1CCOCC1)c1ccco1	96	i	-3	i	100	0	/	/	/	/
COc1ccc(-c2cn(Cc3ccc(C(=O)c4ccccc4)cc3)nn2)cc1	100	/	0	25*	99	-3	27%*	i	-0.86	-16
Cc1csc(SCC(=O)c2cc(C)n(Cc3cccs3)c2C)n1	102	i	1	100*	101	0	16%*	i	-1.3	-14
